Screening data (PubChem)
TDP43 rescue: TDP-43 toxicity inhibition in yeast; 1.8% of 410,000 active; AID 652104; Potency, µM (highest dose often 46.1 µM), hits mostly activators; TDP-43 expressing yeast growth rescue, BacTiter-Glo, 24 h; also: nearly all actives have a fitted effect of over 50% in size
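Yeast cells expressing TDP-43 under galactose induction are exposed to compounds for 24 hr at 30 deg C. BacTiter-Glo luminescence measures growth, so protective compounds score as activators.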
Abeta rescue: A-beta toxicity reversal in yeast; yeast expressing A-beta42, growth rescue, OD600, 48 h; response scale: 0% DMSO, 100% iron-clioquinol control; Potency, µM (highest dose often 46.1 µM), hits mostly activators; 0.063% of 410,000 active; AID 1347071; also: nearly all actives have a fitted effect of over 55% in size
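Yeast growth medium received pinned compounds, then yeast cells expressing toxic A-beta were added; plates incubated at 30 C for 48 hr. Growth read as absorbance at 600 nm, normalized to DMSO and equimolar FeCl3 plus clioquinol controls.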
FUS yeast rescue: suppressors of FUS proteinopathy in yeast | S. cerevisiae FUS-expressing, growth rescue, OD600, 24 h | Potency, µM (top dose mostly 76.6 µM), most hits filed as activators | 0.24% of 390,000 active | AID 1347120; also: nearly all actives have a fitted effect of over 55% in size
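Toxicity suppression screen in FUS-yeast. Cells induced with 2% galactose, starting OD 0.005, treated 24hr at 30C with compounds at multiple final concentrations; growth by OD600.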
aSyn rescue: inhibitors of alpha-synuclein toxicity in yeast | Yeast expressing alpha-synuclein, growth rescue, BacTiter-Glo, 24 h | 0.14% of 370,000 active | Potency, µM (titrated, usually from 46.1 µM), usual class: activators; also: nearly all actives have a fitted effect of over 65% in size
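Screening used galactose-induced yeast with toxic alpha-synuclein levels, exposed to compound for 24 hr at 30 deg C. Cell growth, read with BacTiter-Glo luminescence, gave the measured signal.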
Of the large screens only hits and unclear results are named; the others gave an inactive call; ! = repeats disagree. Sampled rows, rich in hits. Any-hit rate of the full collection: about 2.1%. Calls follow the shape of the dose curve; as a rule, active = well fitted curve in the direction sought with a large enough effect; inconclusive = small, poorly fitted or top-dose-only effect, or another doubt; inactive = no such curve, though single readings can be large; an effect the other way counts as inactive or inconclusive.

O=C(Nc1cccc(C(F)(F)F)c1)C1Cc2c(-c3ccc(Cl)cc3)ccnc2O1 (centres undefined)	TDP43 rescue 20µM, aSyn rescue inconclusive
Cc1c2n(c3ccccc13)CC/C2=N\O	TDP43 rescue 11.2µM
CCN(C(=O)C(NS(=O)(=O)c1ccc(Br)s1)c1ccccc1)c1ccc(C)c(C)c1 (centres undefined)	none (no result: aSyn rescue)
CC(C)N(C(=O)CSc1nc2ccc(Cl)cc2[nH]1)c1ccccc1	TDP43 rescue 35µM (no result: aSyn rescue)
FCCCOc1ccc(-c2ccnc3ncnn23)cc1	TDP43 rescue 22µM
COc1ccc2c(c1)CC/C2=N\OC(=O)c1cccc(C)c1	TDP43 rescue 5µM (no result: FUS yeast rescue)
Oc1ccccc1C1C=C(c2ccc3c(c2)OCO3)NC(c2ccc(Br)cc2)N1 (centres undefined)	none (no result: TDP43 rescue, Abeta rescue, FUS yeast rescue)
Cc1ccc(NC(=O)CN2C(=O)COc3ccc(S(=O)(=O)NC4CCCC4)cc32)cc1Cl	none (no result: aSyn rescue)
O=C1C(SCCO)=C(SCCO)C(=O)c2ccccc21	TDP43 rescue 22µM
Cc1cc(C)c(NC(=O)CNC(=O)COC(=O)Cc2cccs2)c(C)c1	TDP43 rescue 11µM
CC1CCCN(S(=O)(=O)c2ccc(CN3C(=O)c4cccnc4C3=O)cc2)C1 (centres undefined)	TDP43 rescue inconclusive, aSyn rescue 0.56µM
CCn1c2ccccc2c2cc(N)ccc21	none
CCOC(=O)c1cnc2c(C)c(C)ccc2c1Nc1ccc(S(=O)(=O)Nc2ncccn2)cc1	none
CC(C)c1ccc(O)c(C(=O)c2cnn(-c3ccccc3)c2)c1	TDP43 rescue 20µM
COc1ccc(Oc2nnnn2-c2ccccc2)cc1	TDP43 rescue 11µM
Cc1csc2c(N3CCN(C(=S)Nc4ccc(C(F)(F)F)cc4)CC3)ncnc12	none
Cc1c(C(=O)Nc2nc(-c3ccc(F)cc3)ns2)oc2ccc(Br)cc12	none (no result: aSyn rescue)
COc1ccccc1CNC(=O)CSCc1cnn(-c2ccccc2)c1-n1cccc1	TDP43 rescue 18µM
CCOc1ccccc1NC(=O)CSc1ncc(S(=O)(=O)c2ccc(C)c(C)c2)c(N)n1	FUS yeast rescue 32µM (no result: aSyn rescue)
COc1cccc(-c2cnc(C(O)c3ccc(F)c(C)c3)[nH]2)c1 (centres undefined)	none
N#CCCN1CCN(C(=S)c2ccc(-c3ccc(Cl)cc3)o2)CC1	TDP43 rescue 13µM
O=C(CN1C(=O)COc2ccc(S(=O)(=O)N3CCOCC3)cc21)N1CCN(c2cccc(C(F)(F)F)c2)CC1	none
N#Cc1ccccc1NC(=O)COC(=O)c1ccc2c(c1)OCO2	none
Cc1ccccc1OCC(=O)Nc1ccc(N2CCN(C(=O)c3ccco3)CC2)cc1	TDP43 rescue 15.8µM, Abeta rescue inconclusive
O=C(NC1CCCCN(Cc2cccc(C(F)(F)F)c2)C1=O)c1cccc(F)c1 (centres undefined)	none (no result: TDP43 rescue, Abeta rescue, aSyn rescue)
CCCCn1cc2c(c1-c1ccccc1Br)c(=O)n(C)c(=O)n2C	none (no result: aSyn rescue)
Cc1ccccc1S(=O)(=O)NC(=O)C1(C)CCN1C(=O)C1(c2ccc(Cl)cc2)CCC1 (centres undefined)	TDP43 rescue 25µM, FUS yeast rescue inconclusive
CCC1CN(C(=O)N2CCC(C(=O)N(C)Cc3ccccc3)CC2)c2ccccc2O1 (centres undefined)	none (no result: aSyn rescue)
O=C(O)c1ccc(Nc2ccc(F)c(F)c2)c([N+](=O)[O-])c1	TDP43 rescue 11µM
Cc1nn2c(-c3ccccc3)ccnc2c1Br	TDP43 rescue 20µM
Cc1ccc(S(=O)(=O)Nc2cccc3cccnc23)cc1	TDP43 rescue 35.5µM, aSyn rescue inconclusive
CC(=O)C1=C(C)N2CCN=C2S1	none
O=C(Nc1ccccc1Oc1ccccc1)c1ccccc1F	TDP43 rescue 13µM
O=C1CC(O)(C(F)F)Oc2ccc3ccccc3c21 (centres undefined)	none (no result: FUS yeast rescue)
COc1ccc(CNC(=O)c2cnc(N3CCCC3)nc2C)c(OC)c1	none (no result: aSyn rescue)
C/C(=N\Nc1cc(-c2ccccc2)nc(-c2ccccc2)n1)c1ccc(O)c(C)c1	TDP43 rescue 16µM
CCOC1=C2CN(S(=O)(=O)c3ccc(C)cc3)[C@H](c3ccccc3)C[C@@H]2N(S(=O)(=O)c2ccccc2C)[C@H](c2ccccc2)C1	none
COC(=O)Oc1ccc(/C=C/C(=O)OC(C)C)cc1OC(=O)OC	TDP43 rescue 14µM
C[C@]1(C(=O)NCCCNc2ncc(C(F)(F)F)cc2Cl)C=C[C@@H](Cc2ccccc2)N1C(=O)c1ccccc1	TDP43 rescue inconclusive, FUS yeast rescue 25µM, aSyn rescue inconclusive
Fc1ccccc1Cn1c(-c2ccccc2)nc2ccccc21	TDP43 rescue 22µM (no result: aSyn rescue)
NC(=O)[C@@H]1CCOc2c(I)cc([N+](=O)[O-])cc2C(=O)N[C@@H](CO)C(=O)NCC(=O)N1	none
COc1ccc(S[C@]2(C(=O)NC(C)C)CC(=O)N[C@@H]2c2ccc(OC)cc2)cc1	none (no result: TDP43 rescue, Abeta rescue, aSyn rescue)
CNC(=O)c1c(NC(=O)/C=C/c2ccccc2)sc2c1CCC2	TDP43 rescue 17.8µM
Cc1ccc(S(=O)(=O)N2CCN(C(=O)c3ccc(COc4ccccc4)o3)CC2)cc1	none
COc1ccccc1N(CC(=O)N/N=C(\C)c1ccc(F)cc1)S(=O)(=O)c1ccccc1	none (no result: FUS yeast rescue)
Cc1ccc(/C=N/NC(=S)N2CCOCC2)cc1	TDP43 rescue 22.4µM, Abeta rescue inconclusive (no result: FUS yeast rescue)
O=C(c1cc(S(=O)(=O)N2CCCC2)c[nH]1)N1CCN(c2cccc(Cl)c2)CC1	none (no result: aSyn rescue)
Cc1ccc(Cl)cc1N1CCN(c2ncnc3c2nc2n3CCCCC2)CC1	TDP43 rescue 25µM (no result: aSyn rescue)
O=C(COC(=O)c1cc(-c2ccccc2)nc2ccccc12)NC1CC1	TDP43 rescue 35.5µM, FUS yeast rescue inconclusive
COc1ccccc1/C=C(\C#N)c1nc(-c2cc3ccccc3oc2=O)cs1	none (no result: aSyn rescue)
Cc1ccc(CNC(=O)c2sc3nc4n(c(=O)c3c2C)CCCC4)cc1	TDP43 rescue 13µM (no result: aSyn rescue)
O=CNCCCc1nc2ccccc2n1CCc1ccccc1	none
COc1cc(C(=O)N2CCN(S(=O)(=O)c3cccc(F)c3)CC2)ccc1OCC(=O)N1CCOCC1	none
C/C(=C\C(=S)Nc1ccccc1)Nc1ccccc1	TDP43 rescue 13µM
CCCCOC(=O)Nc1cccc(C(C)=O)c1	TDP43 rescue 11µM
COc1ccc(-c2nc(CSCC(=O)N3CCc4ccccc4C3)c(C)o2)cc1OC	TDP43 rescue inconclusive
Cc1cc(-c2nnc3n2N=C(c2ccccc2Br)CS3)n[nH]1	Abeta rescue inconclusive
O=[N+]([O-])c1cccc(-c2ccc(SCc3cccnc3)nn2)c1	TDP43 rescue 16µM
CC(=O)Nc1ccc(-c2ccnc3c2CC(C)(C(=O)NCc2cccc(Cl)c2)O3)cc1 (centres undefined)	none
CC(=O)c1cc(C(=O)c2ccccc2)sc1Nc1ccccc1	TDP43 rescue 35µM
CCc1ccc(S(=O)(=O)NCCc2csc(-c3cccnc3)n2)s1	TDP43 rescue 13µM, Abeta rescue inconclusive
COc1ccc(CN(CCN2CCOCC2)C(=O)c2ccc(F)cc2F)cc1OC	none (no result: TDP43 rescue, Abeta rescue, aSyn rescue)
CCOc1ccc(C(=O)/C=C/c2cc(OC)c(OC)c(OC)c2)cc1	none
Cc1csc2ncnc(N3CCN(C(=S)Nc4ccc(C(F)(F)F)cc4)CC3)c12	TDP43 rescue 12.6µM, FUS yeast rescue inconclusive
CCc1ccccc1OCC(=O)Nc1nc(-c2cccnc2)cs1	TDP43 rescue 6.3µM, Abeta rescue inconclusive, aSyn rescue inconclusive
Cc1cc(N2CCN(C)CC2)nc2ccc(NC(=O)Nc3ccccc3Br)cc12	none (no result: aSyn rescue)
